ChEMBL document CHEMBL3988442, “University of Dundee, Small-Polar-MMV Screening Library” (2021)
Screen size: about 69,000 compounds; about 950 (1.4%) showed an effect of 50% or more. The sample as a whole holds a higher share of strong results than the screen did.

tested on: Mycobacterium tuberculosis; assay: Cornell M. t heat shock assay; assay type: functional, organism-based; design: dose or concentration left out as unconfirmed; further: in the data most compounds retested in dose-response had high values

Row | SMILES | Percent Effect
1 | Cc1nc(C2CCNC2)nc2c1CCC(=O)N2CC(C)C.Cl (stereo unspecified) | -0.8245%
2 | COc1cc(Oc2ncccc2C(F)(F)F)ccc1CN1CCCC1 | 53%
3 | Cc1nnc(SCc2ccccn2)s1 | 4.26%
4 | Cc1nccn1CCCn1cncc1-c1ccc2c(c1)CCC(C)N2C.Cl (stereo unspecified) | 8.681%
5 | CN1CCCC1c1cncc(C(=O)NCCN2CCCCC2)n1 (stereo unspecified) | -9.497%
6 | CCc1ccc(CN(CCCn2ccnc2)Cc2ccc(C)s2)o1.O=C(O)CC(O)(CC(=O)O)C(=O)O | 103.6%
7 | CC1CCN(c2ncc(-c3ccccc3F)c(-c3nccn3C)n2)CC1 | 17.54%
8 | COc1ccc(-c2nc(CNCCn3cccn3)cs2)cc1 | 106.9%
9 | CCc1noc(CN2CCN(C(=O)c3ccccn3)CC2)n1 | 7.072%
10 | CSCC(C)C(=O)NCc1c(C)nc2cc(=O)[nH]n2c1C (stereo unspecified) | 9.376%
11 | Cc1ccc(CN2C[C@H]3C[C@H](C(=O)Nc4cccnc4)[C@@H](C2)O3)cc1 | 0.4433%
12 | Cc1cc(C(=O)N2CCN(c3nc4c(F)cccc4s3)CC2)no1 | 70.89%
13 | CN1C(=O)CCN(C(=O)C2CCCCC2)c2ccccc21 | -13.68%
14 | CNc1cc(C2CN(Cc3scnc3C)CCO2)nc(C)n1 (stereo unspecified) | 67.88%
15 | CC(CCc1ccco1)NC(=O)Nc1cc(C(F)(F)F)c[nH]c1=O (stereo unspecified) | 102.3%
16 | CCOCC1CN(CC2CC2)Cc2nn(CC3CC3)cc21.O=C(O)C(F)(F)F (stereo unspecified) | 0.05869%
17 | COCCN(CCc1ccccc1)Cc1nc2c(cnn2C)c(=O)[nH]1 | 50.74%
18 | c1ccc2c(c1)CCN(c1nc(-c3ccncc3)nc3c1CCNC3)C2 | 105.2%
19 | Cc1nc(C(C)(C)NC(=O)Nc2ccc(C#N)cc2)no1 | -15.18%

Row | SMILES | Percent Effect
20 | CN(Cc1cccnc1)[C@@H]1CN(C(=O)c2ccno2)[C@@H]2CCCO[C@H]12.O=C(O)C(F)(F)F.O=C(O)C(F)(F)F | 0.2387%
21 | O=C(O)C(F)(F)F.O=S(=O)(c1cccs1)N1CCCC2(COCCN(c3cccnc3)C2)C1 (stereo unspecified) | 1.74%
22 | Cc1ccc(-c2nc(CNS(=O)(=O)N(C)C)[nH]c2-c2ccccn2)cc1 | 101.5%
23 | COCCN1CCc2cc(C(=O)NC(C)C)c(NCC3CC3)nc2CC1.O=C(O)C(F)(F)F.O=C(O)C(F)(F)F | -25.1%
24 | CC(C)C(=O)N(C)Cc1nc(N2CCCC2)ncc1-c1ccncc1.Cl | 19.59%
25 | Cc1nc2ccccc2nc1CN1CCCC1Cn1cncn1 (stereo unspecified) | 3.442%
26 | c1cnn(CCNCc2csc(-c3ccsc3)n2)c1 | 52.72%
27 | Cc1ccc2[nH]c(CN(C)Cc3ccccc3C(=O)O)nc2c1 | -3.354%
28 | CCn1nc(C(C)C)cc1C(=O)NCCCOC | 4.35%
29 | Cc1ccc(N2CCO[C@H]3CN(Cc4cccnc4)C[C@H]32)nn1.O=C(O)C(F)(F)F.O=C(O)C(F)(F)F.O=C(O)C(F)(F)F | -30.09%
30 | CN1CCC(CNC(=O)c2ccc(O)nc2)c2ccccc21 (stereo unspecified) | 10.05%
31 | NC(=O)N1CCCC(C(=O)NCc2ccccc2OC(F)(F)F)C1 (stereo unspecified) | 35.38%
32 | Cc1nc(CN2C(=O)COC3(CCN(C)CC3)C2C)cs1.O=C(O)C(F)(F)F (stereo unspecified) | -6.14%
33 | COCCCNC(=O)Cn1c(-c2cccc(Cl)c2)nc(C)cc1=O | 10.79%
34 | O=C(NCc1ccco1)[C@H]1CC[C@@H]2[C@@H](CCN2C2CCC2)O1.O=C(O)C(F)(F)F | -4.585%
35 | CS(=O)(=O)NCc1cnc2n1CCN(Cc1ccccn1)CC2.O=C(O)C(F)(F)F | -38.1%
36 | CCCc1cc(NCCn2cccn2)n2ncnc2n1 | 8.061%
37 | CCc1ccc(CN2CCc3ncnc(-c4cccnc4)c3CC2)o1.O=C(O)C(F)(F)F.O=C(O)C(F)(F)F | -16.65%
38 | NC(=O)CN1CCC(c2noc3cc(F)ccc23)CC1 | -31.79%

Row | SMILES | Percent Effect
39 | COC1COC2(CCN(Cc3ccc(Cl)cc3)CC2)C1.O=C(O)C(F)(F)F (stereo unspecified) | -23.85%
40 | CCn1cc(N2Cc3nc(N(C)C)ncc3C2=O)cn1 | 8.315%
41 | Cc1ccc(C)c(CSc2nnc(C(N)Cc3ccccc3)o2)c1.Cl (stereo unspecified) | -13.89%
42 | O=C1C[C@H]2CC[C@@H](CN1)N2C1CCSCC1 | 14.33%
43 | CNc1cc(C)nc(NCc2cc(C)cc3c(C)c(C)[nH]c23)n1 | 35.24%
44 | Cn1c(N2CCOCC2)nc2cc(C(=O)N3CCCOCC3)ccc21 | -23.59%
45 | Cn1cc(-c2nc(CN3CCc4c(ncn4C)C3)cs2)cn1 | -15.5%
46 | Cc1cc(F)ccc1-c1ccccc1CC1CNCCNC1=O.Cl (stereo unspecified) | 10.68%
47 | Cc1noc(NC(=O)c2ccccc2)n1 | 75.22%
48 | COCCN1C[C@H]2CC[C@@H]1CN(CC(=O)Nc1ccn(C)n1)C2 | -13.49%
49 | CN(C)C(=O)N1CCC[C@]2(C(=O)N(C)C)CN(c3ccccn3)C[C@@H]2C1.O=C(O)C(F)(F)F | -29.23%
50 | COCC(C)(CCO)NC(=O)Nc1cccc(Br)c1C (stereo unspecified) | 16.48%
51 | Cc1ccc(CN(Cc2cccnc2)C2CC(C)(C)NC(C)(C)C2)s1.O=C(O)CC(O)(CC(=O)O)C(=O)O | -4.253%
52 | CN1Cc2cc(F)ccc2N(CC(O)C(F)(F)F)CCC1=O (stereo unspecified) | 54.29%
53 | COCCCN(CCOC)Cc1nc2c(cnn2C)c(=O)[nH]1 | 18.48%
54 | O=C(CCN1CCCN(c2nccs2)CC1)NCC1CCCCC1 | 0.6887%
55 | O=C1c2cnc(N3CCCC3)nc2CN1C1CCS(=O)(=O)C1 (stereo unspecified) | 9.039%
56 | CN1CCCCC1c1ncc2c(n1)CCN(Cc1ccc(F)cc1)C2 (stereo unspecified) | 35.62%
